Measurements reported in PubChem BioAssay (EPA / NIEHS).
Some compounds were tested as several samples or in several runs, with calls that do not always agree. Active and inactive are the calls of the source. Rule for the calls: active = hit-call score of the fitted dose curve at least 0.9, where 1 is the maximum; inactive = score below 0.9.

molecular target: Transcription factor Sp1 (Homo sapiens) (UniProt P08047); assay: ATG_Sp1_CIS: Attagene CIS-FACTORIAL HepG2 Assay for human Specificity Protein 1 (Sp1) (AID 2282961); settings: HepG2 Sp1 cis-reporter transcription, actives raise or lower the signal
Sequence (P08047 whole entry, looked up): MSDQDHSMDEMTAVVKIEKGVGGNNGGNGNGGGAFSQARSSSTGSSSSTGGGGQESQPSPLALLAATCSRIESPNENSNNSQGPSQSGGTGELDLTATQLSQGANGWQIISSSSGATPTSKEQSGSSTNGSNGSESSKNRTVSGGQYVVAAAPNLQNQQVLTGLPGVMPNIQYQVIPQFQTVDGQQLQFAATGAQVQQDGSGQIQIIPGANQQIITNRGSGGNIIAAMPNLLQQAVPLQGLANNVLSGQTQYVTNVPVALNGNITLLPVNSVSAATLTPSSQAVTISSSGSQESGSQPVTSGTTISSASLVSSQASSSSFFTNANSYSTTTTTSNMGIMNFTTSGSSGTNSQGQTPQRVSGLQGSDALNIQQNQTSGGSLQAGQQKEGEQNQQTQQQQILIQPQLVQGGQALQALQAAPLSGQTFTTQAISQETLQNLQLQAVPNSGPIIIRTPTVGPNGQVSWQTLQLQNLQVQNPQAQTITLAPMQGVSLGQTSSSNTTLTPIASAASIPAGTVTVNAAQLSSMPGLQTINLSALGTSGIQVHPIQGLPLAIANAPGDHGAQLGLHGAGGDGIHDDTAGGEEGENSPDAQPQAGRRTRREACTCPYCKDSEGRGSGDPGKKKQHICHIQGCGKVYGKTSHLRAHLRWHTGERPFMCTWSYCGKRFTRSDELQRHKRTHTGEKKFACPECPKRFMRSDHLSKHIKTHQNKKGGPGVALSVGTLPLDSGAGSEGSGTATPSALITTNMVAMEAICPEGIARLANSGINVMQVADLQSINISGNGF
Method: ATG_CIS is a cell-based, multiplexed-readout assay that uses HepG2, a human liver cell line, with measurements taken at 24 hours after chemical dosing in a 24-well plate.ATG_Sp1_CIS is one of 52 assay component(s) measured or calculated from the ATG_CIS assay. It is designed to make measurements of mRNA induction, a form of inducible reporter, as detected with fluorescence intensity signals by Reverse transcription polymerase chain reaction (RT-PCR) and Capillary electrophoresis technology.Data from the assay component ATG_Sp1_CIS was analyzed into 1 assay endpoint. This assay endpoint, ATG_Sp1_CIS, was analyzed with bidirectional fitting relative to DMSO as the negative control and baseline of activity. Using a type of inducible reporter, measures of mRNA for gain or loss-of-signal activity can be used to understand the reporter gene at the transcription factor-level as they relate to the gene SP1. Furthermore, this assay endpoint can be referred to as a primary readout, because this assay has produced multiple assay endpoints where this one serves a reporter gene function. To generalize the intended target to other relatable targets, this assay endpoint is annotated to the dna binding intended target family, where the subfamily is zinc finger.
Human liver HepG2 cells are transiently transfected with multiple reporter transcription units (MRTUs) in 6-well plates using FuGene 6 reagent (Roche; 3 ml FuGene/1 mg DNA). The MRTU constructs are regulated by a cis-regulating element (promoter). […] A major difference between the CIS and TRANS system is that in CIS activities of endogenous TFs are measured, whereas the TRANS assay evaluates changes in activities of exogenous, chimeric NR-Gal4 proteins. […] At the end of 24 hour incubation, total RNA was isolated using TriZol reagent (Invitrogen). The isolated RNA is then reverse-transcribed using oligo(dT) primer and Mo-MLV reverse transcriptase (Invitrogen) with DNAse I (Ambion) treatment for 30 min. The one-tenth of the produced cDNA was amplified by PCR using Taq DNA polymerase (Invitrogen) and two reporter sequence-specific primers. The PCR products were fluorescently labeled by primer extension with 6-arboxyfluorescein (6-FAM) 5'-labeled reporter sequence-specific primer (2 min at 95 C, 20 s at 68 C and 10 min at 72 C) and these products were digested with 5U of HpaI (New England Biolabs) for 2h at 37 C. The fragments were purified using Qiaquick PCR columns (Qiagen), analyzed on an ABI 3130xL genetic analyzer (Applied Biosystems) with peak positions identified by using a set of X-rhodamine (ROX)-labeled MapMarker1000 molecular weight standards (BioVentures). The raw capillary electrophoresis data was processed using Attagraph software (Attagene).

Row | SMILES | outcome | AC50
1 | COc1ccc(C=O)cc1OC | inactive | –
2 | CN(C)N=O | inactive | –
3 | COc1cc2c(cc1OC)[C@@]13CCN4CC5=CCO[C@H]6CC(=O)N2[C@H]1[C@H]6[C@H]5C[C@H]43 | inactive | –
4 | C[C@H]1CCCC(=O)CCC/C=C/c2cc(O)cc(O)c2C(=O)O1 | inactive | –
5 | N#CCCO | inactive | –
6 | COc1cccc(C=O)c1 | inactive | –
7 | O=C1C(Cl)=C(Cl)C(=O)c2ccccc21 | inactive | –
8 | ClC1(Cl)C2(Cl)C3(Cl)C4(Cl)C(Cl)(Cl)C5(Cl)C3(Cl)C1(Cl)C5(Cl)C24Cl (stereo not given) | inactive | –
9 | O=S(=O)(c1ccc(Cl)cc1)c1ccc(Cl)cc1 | inactive | –
10 | ClCc1cccnc1 | – | 30.8 µM (active)
11 | C=C(C)C#N | inactive | –
12 | COP(=S)(OC)Oc1ccc(S(=O)(=O)N(C)C)cc1 | inactive | –
13 | CCOP(=O)(CN(CCO)CCO)OCC | inactive | –
14 | OCC(O)CCl (stereo not given) | inactive | –
15 | C[C@H]1O[C@@H](O[C@H]2[C@@H](O)C[C@H](O[C@H]3[C@@H](O)C[C@H](O[C@H]4CC[C@@]5(C)[C@H](CC[C@@H]6[C@@H]5CC[C@]5(C)[C@@H](C7=CC(=O)OC7)CC[C@]65O)C4)O[C@@H]3C)O[C@@H]2C)C[C@H](O)[C@@H]1O | – | 3.3 µM (active)
16 | CCN1CCC2(CC1)COc1cc3c(cc12)N(C(=O)c1ccc(-c2ccc(-c4nnc(C)o4)cc2C)cc1)CC3 | inactive | –
17 | O=C1CCCN1 | inactive | –
18 | CC(=O)C=C(C)C | inactive | –
19 | CCC(=O)c1ccccc1 | inactive | –
20 | CCC[CH2][Sn]([Cl])([Cl])[Cl] | inactive | –

Row | SMILES | outcome | AC50
21 | CCCCCCCCSC(=O)Oc1cc(Cl)nnc1-c1ccccc1 | inactive | –
22 | CC(C)c1cccc(C(C)C)c1O | inactive | –
23 | N#CN=C(N)N | inactive | –
24 | Clc1nc(Cl)nc(Cl)n1 | inactive | –
25 | CCOP(=S)(OCC)SCCS(=O)(=O)CC | inactive | –
26 | CC(C)(c1ccc(OCC2CO2)cc1)c1ccc(OCC2CO2)cc1 (stereo not given) | inactive | –
27 | CCSC(C)CC1CC(=O)C(C(CC)=NOC/C=C/Cl)=C(O)C1 (stereo not given) | inactive | –
28 | CCOC(=O)Nc1cccc(OC(=O)Nc2ccccc2)c1 | inactive | –
29 | Nc1cccc(Cl)c1 | inactive | –
30 | CCOP(=S)(OCC)Oc1nc(Cl)c(Cl)cc1Cl | – | 65.3 µM (active)
31 | CCC(C)c1cccc(C(C)CC)c1O (stereo not given) | inactive | –
32 | O=C(c1ccccc1)C(Cl)Cl | – | 25.2 µM (active)
33 | O=C1C2(Cl)C3(Cl)C4(Cl)C(Cl)(Cl)C5(Cl)C3(Cl)C1(Cl)C5(Cl)C24Cl (stereo not given) | inactive | 5.85 µM (active)
34 | CC(C)(OO)c1ccccc1 | inactive | –
35 | CCc1ccccc1N | inactive | –
36 | ClC1=C(Cl)[C@]2(Cl)[C@@H]3[C@@H](Cl)[C@@H](Cl)C[C@@H]3[C@@]1(Cl)C2(Cl)Cl | inactive | –
37 | Cc1cc(=O)[nH]o1 | inactive | –
38 | Nc1ccc(Cl)cc1C(=O)c1ccccc1 | inactive | –
39 | CC(C)OC(=O)Nc1ccccc1 | inactive | –
